The record followed here is PubChem BioAssay AID1490 (National Center for Advancing Translational Sciences (NCATS), 2009).

Each structure is given as a SMILES string. Out of some 310,000 compounds screened, about 11,000 (3.5%) were called active. Another 4% or so got no clear call; they are omitted. The entries come from a sample that favours actives as a whole. A number with no mark means an inactive call. Calls come from the whole dose curve; as a rule, active = well fitted inhibition curve with a large enough effect; inconclusive = small, poorly fitted or top-dose-only effect, or another doubt; inactive = no such curve, though single readings can be large or run the other way.
Potency is the fitted concentration of half-maximal effect.

For this test, the target named is 4'-phosphopantetheinyl transferase ffp (Bacillus subtilis) (UniProt Q9F4F7). Put plainly: qHTS Assay for Inhibitors of Bacillus subtilis Sfp phosphopantetheinyl transferase (PPTase).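 For largest response in the series, negative = inhibition: 0% = enzyme reaction without inhibitor and -100% = no enzyme wells.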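 Note: the enzyme is Sfp with the accession as filed and its product quenches rhodamine fluorescence.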 The following applies: Biochemical Sfp PPTase activity. The source says: Assay Submitter: Michael Burkart, University of California, San Diego
Screening Center PI: Austin, C.P.
Screening Center: NIH Chemical Genomics Center [NCGC]
The covalent attachment of a phosphopantetheinyl (4'-PP) arm to a variety of synthases and other proteins is a key posttranslational protein modification. The 4'-PP is installed on the proteins post-translationally from coenzyme A (CoA) on a conserved serine residue by action of phosphopantetheinyl transferase (PPTase) enzymes. Phosphopantetheinylation is essential for synthase activity, and removal of the PPTase gene precludes natural product synthesis in microorganisms, or in the case of fatty acid biosynthesis, renders the organism unviable. PPTase enzymes belong to a distinct structural superfamily. Within bacteria, these enzymes are grouped into two classes based upon primary structure, the AcpS-Type and Sfp-Type PPTases.
Sfp-type PPTases, corresponding to an activator of surfactin production in Bacillus subtilis, are responsible for modifying type I polyketide and nonribosomal peptide synthases of prokaryotes. Sfp-type PPTases are responsible for the activation of a variety of pathogen-associated virulence factors. Among these compounds are toxins such as mycolactone from Mycobacterium ulcerans, siderophores such as vibriobactin from Vibrio cholerae or mycobactin from Mycobacterium tuberculosis, as well as the mycolic acids which form the waxy cell wall of Mycobacteria. The biosyntheses of these natural products are considered attractive targets for drug design.
In search of small molecule Sfp-PPTase inhibitors, a fluorescence quenching assay was developed for detection of Bacillus subtilis Sfp-PPTase enzymatic activity in a miniaturized high-throughput format. The consensus ybbr acceptor peptide […] was N-terminally labeled with Black Hole Quencher-2 (BHQ-2) and used in combination with rhodamine-labeled coenzyme A as a co-substrate.
Inhibition of Sfp-PPTase was detected by recording the fluorescence intensity change over a 30-minute reaction period at a 525 nm excitation and 598 nm emission. Reagents were supplied by Michael Burkart and Timothy Foley, University of California at San Diego.
This BioAssay deposition is for validation of the developed Sfp-PPtase assay.
Assay Buffer: 50 mM Hepes-Na pH 7.6, 10 mM MgCl2, 0.01% Nonidet P-40, and 0.01% BSA.
3 uL of Sfp-PPTase enzyme (final concentration 15 nM) and 1 uL of substrate mixture (final concentration for rhodamine-CoA and BHQ-2-YbbR 5 uM and 12.5 uM, respectively) dispensed in columns 1, 2, 5 - 48. Columns 1 and 2 used to generate neutral control (uninhibited reaction)
Three uL of reagents, consisting of buffer (in columns 3 and 4 as negative control) and Sfp-PPTase (in columns 1, 2, 5 - 48) were dispensed into 1,536-well Greiner black solid bottom plate. Compounds (23 nL) were transferred via Kalypsys pintool equipped with 1,536-pin array. The plate was incubated for 15 min at room temperature, followed by the addition of 1 uL substrate to start the reaction. The plate was then centrifuged at 1000 rpm for 15 seconds, and the fluorescence intensity recorded on a ViewLux High-throughput CCD imager (Perkin-Elmer) using standard BODIPY optics (525 nm excitation and 598 nm emission). The plate was then incubated for 30 minutes, and a second read on the ViewLux was performed. The fluorescence intensity difference over the 30-minute period was used to calculate the respective reaction rate for each well.
Background: In qHTS, concentration-response curves come from the screen itself.
For the compound `Cc1cccc(N2CCN(C(=O)c3cccc(N4C(=O)C5C6C=CC(C6)C5C4=O)c3)CC2)c1C` (centres undefined), the largest response in the series, negative = inhibition was 14.6%.

For `Cc1csc(NC(=O)NC2(C(F)(F)F)Oc3ccccc3O2)n1`, the Potency was 8.91 µM (active).

As to `Cc1ccc(-n2c(N)c(C(=O)N3CCOCC3)sc2=S)c(C)c1`, the Potency was 28.2 µM (active).

As to `S=c1[nH]c(-c2cccs2)cn1-c1ccccc1`, the Potency was 15.8 µM (active).

`O=C(Nc1ccc(S(=O)(=O)N2CCOCC2)cc1)c1ccc2ncsc2c1`: the Potency is 50.1 µM (active).

For `CCOc1ccc(N2C(=O)CC(N(O)c3ccccc3)C2=O)cc1` (centres undefined), the largest response in the series, negative = inhibition was -14.7%.

As for `NCCCC[C@@H]1NC(=O)[C@H](CCC(=O)O)NC(=O)c2cc([N+](=O)[O-])cc(I)c2NCC[C@@H](C(N)=O)NC1=O`, the Potency was 31.6 µM (active).

With `Nc1ccccc1Sc1ccc(C(F)(F)F)cc1[N+](=O)[O-]`, the largest response in the series, negative = inhibition was 4.01%.

On to `Cc1cccc(C)c1NC(=S)N1CCCCCC1`, for which the largest response in the series, negative = inhibition was 11.7%.

As for `Cc1ccc2nc(N(CCN(C)C)C(=O)C3=COCCO3)sc2c1`, the largest response in the series, negative = inhibition is 5.53%.

For `CC(C)Cn1c(=O)c2ccccc2n2c(CCC(=O)NCc3ccccn3)nnc12`, the largest response in the series, negative = inhibition is 15.4%.

For the compound `CC(=O)c1cccc(NC(=O)C2CCN(C(=O)c3ccccc3Cl)CC2)c1`, the largest response in the series, negative = inhibition is -3.58%.

Turning to `CCCCNC(=O)CCn1nc(-c2ccc(Cl)cc2)ccc1=O`, the largest response in the series, negative = inhibition is 10.2%.

For the compound `CCOC(=O)Cn1c(=O)n(Cc2ccc(OC)cc2)c(=O)c2cccnc21`, the largest response in the series, negative = inhibition was 13%.

Take `O=S(=O)(c1ccccc1)c1nc(-c2ccccc2)oc1NCCCN1CCOCC1`: the largest response in the series, negative = inhibition was 11.1%.

With `CCOc1ccc(-c2nnn(CC(=O)N3CCN(c4ccc(OC)cc4)CC3)n2)cc1OCC`, the largest response in the series, negative = inhibition was 20.4%.

For `COc1cc(NC(=O)CN2C(=O)NC(C)(c3ccc(OC(F)F)cc3)C2=O)cc(OC)c1OC` (centres undefined), the largest response in the series, negative = inhibition is 17.8%.

Regarding `CCCn1c(C2CCCN2c2nc(-c3ccc(OC)cc3)cs2)nc2ccccc21` (centres undefined), the Potency is 89.1 µM (active).

In the case of `CCCCn1c(-c2cccc(C)c2)nc2cc3[nH]c(=O)c(C(C)C)nc3cc21`, the largest response in the series, negative = inhibition was -18.3%.

Turning to `O=C(O)CCCC(=O)N1N=C(c2ccco2)CC1c1ccco1` (centres undefined), the largest response in the series, negative = inhibition was 5.11%.

Regarding `Cn1c(=O)[nH]c(=O)c2c1[nH]c(=S)n2Cc1ccccc1`, the Potency was 44.7 µM (active).

Regarding `O=C(Nc1cccc(-c2cccc(Cl)c2)c1)C1CCN(C2CCC2)CC1`, the largest response in the series, negative = inhibition is -24.2%.

With `COc1cc(COCC(O)CN2CCN(Cc3ccc4c(c3)OCO4)CC2)cc(OC)c1OC` (centres undefined), the largest response in the series, negative = inhibition is 8.76%.

`Cc1ccc(C)c(S(=O)(=O)N2CCCOC2CNC(=O)C(=O)NC2CCCCC2)c1` (centres undefined): the largest response in the series, negative = inhibition is 11.5%.

For `CC(=O)NCCC(=O)Nc1cc(S(=O)(=O)N2CCOCC2)ccc1N1CCOCC1`, the largest response in the series, negative = inhibition is 23.2%.

`COc1cccc(CNC(=O)C2CCCN(S(=O)(=O)N3CC(C)CC(C)C3)C2)c1` (centres undefined): the largest response in the series, negative = inhibition was 6.86%.

With `O=C(/C=C/c1ccco1)Nc1cccc(-c2nc3ccccc3[nH]2)c1`, the Potency is 25.1 µM (active).

For `COc1ccc(-c2cc(C(=O)N3CCN(c4ccc(F)cc4)CC3)no2)cc1`, the largest response in the series, negative = inhibition was 8.09%.

`O=C(COC(=O)Cc1ccc(F)cc1)Nc1cc(S(=O)(=O)N2CCOCC2)ccc1N1CCCC1`: the largest response in the series, negative = inhibition was 11.4%.

With `O=[N+]([O-])c1cccc(/C=N/Nc2ncc(Br)cn2)c1`, the largest response in the series, negative = inhibition was 16.8%.

For the compound `COc1cc(/C=C(/NC(=O)c2ccc(Cl)cc2Cl)C(=O)O)cc(OC)c1OC`, the largest response in the series, negative = inhibition was 1.15%.

As to `Cc1ccc(-c2nc(C#N)c(NCCCn3ccnc3)o2)cc1`, the largest response in the series, negative = inhibition is -4.22%.

Turning to `CC(=O)Nc1ccc(NC(=O)CSc2ncnc3c2cnn3Cc2ccccc2)cc1`, the largest response in the series, negative = inhibition was 13.9%.

`COc1cc(/C=N/NC(=O)c2cccnc2)ccc1OC(=O)c1cccc(Br)c1`: the largest response in the series, negative = inhibition was 9.75%.

Take `C=CCn1c(SCC(=O)Nc2nc3ccccc3s2)nnc1-c1ccccc1O`: the largest response in the series, negative = inhibition is -3.27%.

As to `Cc1ccc(N2C(=O)CC(Sc3ncn[nH]3)C2=O)cc1` (centres undefined), the Potency is 56.2 µM (active).

For `CCOC(=O)C1=C(CN2CCc3ccccc32)NC(=O)NC1c1ccc(Cl)cc1` (centres undefined), the largest response in the series, negative = inhibition was -11.6%.

Take `CCOC(=O)N1CCC(NC(=O)c2ccc3nc(N4CCOCC4)sc3c2)CC1`: the largest response in the series, negative = inhibition is 6.95%.

For the compound `S=C(NCc1ccco1)NCc1ccccc1Cl`, the largest response in the series, negative = inhibition is 8.59%.

Turning to `CCOC(=O)c1ccccc1NC(=O)CC1Nc2ccccc2NC1=O` (centres undefined), the largest response in the series, negative = inhibition was 5.03%.

As to `Cc1ccc(-c2ccc(=O)n(Cc3ccc(F)cc3Cl)n2)cc1`, the largest response in the series, negative = inhibition was -21.9%.

As to `Cc1ccnc(NC(=O)CCNS(=O)(=O)c2ccc(C)c(C)c2)c1`, the largest response in the series, negative = inhibition is 9.67%.

As to `COC(=O)c1cc(OCC(=O)NC2CCCc3ccccc32)cc(C(=O)OC)c1` (centres undefined), the largest response in the series, negative = inhibition was -18.9%.

As to `C=CCOc1ccc(/C=C/C(=O)OCC(=O)NC2CCCCCC2)cc1`, the largest response in the series, negative = inhibition is 16.7%.
